The list is not random: actives were taken first. Their share in the collection is about 2.4%.
POLB inh: qHTS Assay for Inhibitors of DNA Polymerase Beta; Potency, µM (titrated, usually from 114 µM), inactives show at the highest dose activity change, negative = inhibition, hits mostly inhibitors; Pol beta primer extension/strand displacement, fluorescence kinetic; 1.3% of 340,000 active; further: on the % scale 0 is the no-effect control and ±100 the full control effect
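Pol beta (10 nM) was preincubated with compound for 15 min at room temperature. The reaction was then started with 50 nM substrate and read immediately and after a further 10 min at room temperature.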
POLK inh: qHTS for Inhibitors of Polymerase Kappa; DNA polymerase kappa (Homo sapiens), Q9UBT6; purified Pol kappa, fluorescent DNA synthesis assay, 10 min; Potency, µM (titrated, usually from 107 µM), without a hit: at the top dose activity, negative = inhibition, actives largely listed as inhibitors; 0.53% of 400,000 active; AID 588579, 2011; further: on the % scale 0 is the no-effect control and ±100 the full control effect
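Readout: fluorescence, taken kinetically at 0 and 10 min. Conditions: 10 nM Pol kappa, 15 min RT compound preincubation, 50 nM substrate final. Controls: enzyme-free buffer wells.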
POLH inh: qHTS for Inhibitors of Polymerase Eta; DNA polymerase eta (Homo sapiens), Q9Y253; recombinant Pol eta, fluorescent DNA replication assay; Potency, µM (doses to about 114 µM), for the others: top-dose activity change, negative = inhibition, actives largely listed as inhibitors; 1.2% of 390,000 active; further: on the % scale 0 is the no-effect control and ±100 the full control effect
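Fluorescent replication assay: 50 nM final substrate added after a 15 min room-temperature compound preincubation with 10 nM enzyme. Signal taken at 0 min and again at 10 min.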
Tb PGK inh: qHTS Assay to Find Inhibitors of Phosphoglycerate Kinase | PGK/GAPDH coupled, Kinase-Glo luminescence, 60 min | Potency, µM (doses to about 57.5 µM), for the others: top-dose activity change, negative = inhibition, actives largely listed as inhibitors | 0.043% of 380,000 active | AID 602233, 2012; further: on the % scale 0 is the no-effect control and ±100 the full control effect; nearly all actives have a fitted effect of over 60% in size
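Luminescent ATP detection (Kinase-Glo Plus) follows a 60-minute room-temperature incubation, with wells lacking PGK as controls. Buffer: 100 mM TEA (pH 7.6), 5 mM MgCl2, 0.01% Tween-20. Coupling enzyme GAPDH (100 nM final) supplies unstable 1,3-BPG in-well.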
POLI inh: qHTS for Inhibitors of Polymerase Iota; DNA polymerase iota (Homo sapiens), Q9UNA4; Pol iota fluorescent replication assay, 10 min; Potency, µM (doses to about 115 µM), for inactives: at the top dose activity, negative = inhibition, usual class: inhibitors; 1% of 390,000 active; AID 588590, 2011
Target sequence (Q9UNA4 whole entry, looked up): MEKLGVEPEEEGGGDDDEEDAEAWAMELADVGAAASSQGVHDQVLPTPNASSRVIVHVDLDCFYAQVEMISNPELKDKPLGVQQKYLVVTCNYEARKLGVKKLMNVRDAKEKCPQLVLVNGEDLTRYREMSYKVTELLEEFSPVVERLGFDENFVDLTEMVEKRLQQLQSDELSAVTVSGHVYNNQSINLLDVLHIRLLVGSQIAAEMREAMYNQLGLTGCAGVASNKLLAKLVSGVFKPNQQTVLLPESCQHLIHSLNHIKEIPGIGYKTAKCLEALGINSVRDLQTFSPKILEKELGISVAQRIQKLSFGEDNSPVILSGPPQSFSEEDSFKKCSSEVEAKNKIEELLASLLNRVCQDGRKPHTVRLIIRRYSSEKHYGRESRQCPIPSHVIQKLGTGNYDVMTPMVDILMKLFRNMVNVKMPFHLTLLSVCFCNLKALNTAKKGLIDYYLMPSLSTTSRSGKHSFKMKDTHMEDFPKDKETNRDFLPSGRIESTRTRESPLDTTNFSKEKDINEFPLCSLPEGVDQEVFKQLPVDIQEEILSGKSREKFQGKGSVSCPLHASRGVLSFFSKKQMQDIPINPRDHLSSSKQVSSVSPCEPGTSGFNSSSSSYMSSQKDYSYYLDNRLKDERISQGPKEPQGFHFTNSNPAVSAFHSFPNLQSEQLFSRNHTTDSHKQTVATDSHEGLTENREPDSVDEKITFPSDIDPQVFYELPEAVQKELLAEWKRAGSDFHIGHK
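Fluorescent replication assay read twice, at 0 min and 10 min after adding 50 nM (final) substrate. Enzyme (10 nM) and compounds were first incubated 15 min at room temperature; enzyme-free buffer wells were negative controls.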
FEN1 inh-1: qHTS Assay for the Inhibitors of Human Flap endonuclease 1 (FEN1). P39748. Recombinant FEN1 flap cleavage, fluorescence, 15 min. Potency, µM (top dose mostly 114 µM), for inactives: at the highest dose activity change, negative = inhibition, most hits filed as inhibitors. 0.35% of 390,000 active; further: on the % scale 0 is the no-effect control and ±100 the full control effect; nearly all actives have a fitted effect of over 65% in size
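FEN1 at 10 nM preincubated with compounds 15 min at room temperature, then flap DNA substrate added at 50 nM final. Signal read at 0 and 15 min; concentration-response fitted with four-parameter Hill equation.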
FEN1 inh-2: qHTS Assay for the Inhibitors of FEN1: Confirmatory Assay for Cherry-picked Compounds | FEN1 flap cleavage, TAMRA/BHQ2 fluorogenic DNA substrate | Potency, µM, hits mostly inhibitors | shares compounds with FEN1 inh-1 | AID 720498, 2013 | 79% of 880 active; further: nearly all actives have a fitted effect of over 60% in size
An asterisk follows results filed as active; i = inactive; ? = inconclusive; . = no result shown; [ ] = remark or other dose. The call rests on the fitted dose curve; in most records, active means well fitted curve in the direction sought with a large enough effect; inconclusive means small, poorly fitted or top-dose-only effect, or another doubt; inactive means no such curve, though single readings can be large; an effect the other way counts as inactive or inconclusive. Potency means the concentration at half of the fitted maximal effect.

SMILES | POLB inh | POLK inh | POLH inh | Tb PGK inh | POLI inh | FEN1 inh-1 | FEN1 inh-2
Clc1ccc(/C=C/c2ccncc2)cc1Cl | . | 0% | . | . | 1% | -3% | .
O=C1c2cccc3cc([N+](=O)[O-])cc(c23)C(=O)N1/N=C/c1ccc(O)cc1O | 40µM* | ? | 50µM* | 2% | ? | ? | 43*
c1nc(NCCCN2CCCCC2)c2cc(-c3ccc4c(c3)OCO4)ccc2n1 | . | . | . | . | . | . | 34*
COc1ccccc1/C=C/c1nc2ccccc2s1 | . | -7% | . | . | -9% | 5% | .
c1csc(CNc2ncnc3ccc(-c4ccc5c(c4)OCO5)cc23)c1 | . | -12% | -5% | -7% | 43% | ? | .
CC(C)(C)/C(O)=C/c1nc2cc(Cl)ccc2oc1=O | 4% | -19% | -7% | -4% | 5% | 28µM* | 12*
COc1cc(/C=C2\SC(=S)N(NC(=O)c3ccccc3OC)C2=O)ccc1O | 18µM* | -20% | ? | -23% | 50µM* | ? | ?
CCCN(CCC)CCCNC(=O)c1cc2c(-c3ccc(Cl)cc3)nn(C)c2s1 | 20µM* | -10% | -7% | -4% | -1% | ? | ?
c1nc(N2CCC(N3CCCC3)CC2)c2cc(-c3ccc4c(c3)OCO4)ccc2n1 | . | . | . | . | . | . | 34*
Cc1nc(N=C(N)N)nc2ccccc12 | -29% | 11% | 10% | -2% | -10% | ? | 48*
O=C(COC(=O)CCC(=O)c1ccc(F)cc1)NCc1ccc(Cl)cc1 | . | -11% | -6% | 13% | -9% | -12% | .
Cc1ccc(S(=O)(=O)ON2C(=O)c3cccc4cccc(c34)C2=O)cc1 | -11% | 8% | -10% | . | 13% | 18µM* | 38*
COc1ccc(N2CCc3c(C)nc4c(OC)cc(OC)cc4c32)cc1 | 40µM* | -2% | -3% | 22% | 25% | 40µM* | 38*
CCN(CC)CCNC(=O)c1cc2c(=O)n(C)c3ccccc3c2s1 | 12% | 17% | -7% | i | 7% | 50µM* | 48*
COc1ccc(CCNc2c3ccccc3nc3ccccc23)cc1OC | 6.3µM* | ? | ? | 4% | ? | 50µM* | ?
COc1ccc2c(c1)oc(=O)c1cc(OC)ccc12 | ? | -5% | -12% | -4% | -1% | 0% | .
Cc1cccc(CNc2nc(-c3ccc4c(c3)OCO4)nc3ccccc23)c1 | . | -1%[60.1 µM] | . | . | . | . | .
Cc1cc(S(=O)(=O)C(CNC(=O)COc2ccc(Cl)cc2)c2cccs2)ccc1F (stereo unspecified) | 4% | -15%[60.1 µM] | -9% | i | 8% | -3% | .
CCCn1c(SCc2nc(-c3ccccc3C)no2)nnc1-c1ccc(Cl)cc1 | -20% | -5% | ? | -4% | 11% | 14% | .
Cc1ccccc1OCC(=O)NCC(C)NC(=O)COc1ccccc1C (stereo unspecified) | . | -14% | . | . | -7% | -15% | .
C[C@@H]1[C@H](c2ccccc2)OCCS(=O)(=O)N1Cc1cccc(Cl)c1 | . | 7% | . | . | 16% | -3% | .
Cc1ccc2oc(=O)c(/C=C(\O)C(C)(C)C)nc2c1 | -3% | 13% | -10% | i | 15% | 50µM* | 34*
COc1ccc(N2CCN(C(=O)C3CCN(S(=O)(=O)c4cn(C)cn4)CC3)CC2)cc1 | 0% | -6%[60.1 µM] | 12% | 4% | -11% | 17% | .
Cc1ccsc1/C=N/NC(=O)C(N)=O | 26% | 10% | -3% | 0% | 14% | 16µM* | ?
O=C(OCc1nnc(-c2ccccc2)o1)c1ccc([N+](=O)[O-])s1 | . | -33% | 56µM* | -16% | ? | ? | 4.8*
SMILES | POLB inh | POLK inh | POLH inh | Tb PGK inh | POLI inh | FEN1 inh-1 | FEN1 inh-2
O=C(NN=C1CCCC1)c1ccc(O)cc1O | 0% | -30% | 11% | 9% | ? | 1% | 43*
CSc1ccc(/C=C/c2ccnc3ccccc23)cc1 | . | -11% | . | . | 33% | -8% | .
COc1cc2c(cc1OC)C(COc1ccccc1OC)N(C(=O)COc1ccc(Cl)cc1)CC2 (stereo unspecified) | 7% | -10%[60.1 µM] | -19% | 7% | 11% | 5% | .
COc1cc(/C=C2/SC(=S)N(c3c(C)n(C)n(-c4ccccc4)c3=O)C2=O)ccc1O | 28µM* | -22% | ? | ? | 28µM* | ? | ?
Cn1c(N)c(C(=O)COC(=O)c2ccc([N+](=O)[O-])o2)c(=O)n(C)c1=O | -3% | -26% | 89µM* | -9% | 50µM* | ? | 8.5*
Cc1nc(/N=C(\N)NC(=O)c2ccccc2)nc2ccccc12 | -11% | -10% | -6% | -11% | ? | 5% | .
CCOC(=O)c1cccc(-c2ccc(C=O)o2)c1 | ? | -19% | -18% | 1% | 1% | -2% | .
COc1ccc(NC(=O)c2cc3c(-c4ccc(OC)c(OC)c4)nn(C)c3s2)cc1OC | 28µM* | ? | ? | 5% | ? | 11µM* | 11*
c1ccc(-c2nc(-n3ccnc3)nc(-n3ccnc3)n2)cc1 | -12% | -15% | ? | -5% | -1% | ? | 43*
Cc1cc(C)cc(NC(=O)c2cccc(C(=O)Nc3cc(C)cc(C)c3)c2)c1 | 10% | -1% | -13% | 1% | 10% | -8% | .
COc1cc(NC(=O)C2CCN(S(=O)(=O)c3c(C)noc3/C=C/c3ccccc3F)CC2)cc(OC)c1OC | 5% | -7%[60.1 µM] | 5% | 3% | 8% | -2% | .
Nc1nccnc1C(=O)OCC(=O)Nc1ccc2[nH]c(=O)[nH]c2c1 | . | ? | 22µM* | -8% | 20µM* | ? | ?

Assay outcomes deposited in PubChem by National Center for Advancing Translational Sciences (NCATS).
